Values joined by “and” are separate entries in the source; they are usually repeats but may differ in a detail not shown here. Equal values may be shown once. Active and inactive are the calls of the source.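 How the source made its calls: active means thallium flux through the channel raised or lowered by more than 3 SD from vehicle-only wells, actives on both sides; inactive means the rest.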 Non-standard residues stand in square brackets, D forms with d. Residues, ends and D or L forms follow the SMILES beside them. pGlu = O=C1CC[C@@H](C(=O)O)N1; Thz = O=C(O)[C@@H]1CSCN1
Target: Calcium-activated potassium channel subunit alpha-1 (Homo sapiens) + Leucine-rich repeat-containing protein 26 (Homo sapiens) (UniProt Q12791+Q2I0M4)
Assay: BK channel mutant inhibitors and activators – cell-based, U2OS BacMam, thallium flux, beta subunits, selectivity assay, profiling panel (AID 1259406);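 further: initial slope of Thallos dye fluorescence rise after thallium is added; log ratio against the mean of 0.3% DMSO vehicle wells on the same plate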
Details: U2OS BacMam BK variants, F380Y/Slo1WT/gamma1, at 30 µM

Sequence of Calcium-activated potassium channel subunit alpha-1 (Homo sapiens) + Leucine-rich repeat-containing protein 26 (Homo sapiens) (Q2I0M4 whole entry, looked up, one chain of several): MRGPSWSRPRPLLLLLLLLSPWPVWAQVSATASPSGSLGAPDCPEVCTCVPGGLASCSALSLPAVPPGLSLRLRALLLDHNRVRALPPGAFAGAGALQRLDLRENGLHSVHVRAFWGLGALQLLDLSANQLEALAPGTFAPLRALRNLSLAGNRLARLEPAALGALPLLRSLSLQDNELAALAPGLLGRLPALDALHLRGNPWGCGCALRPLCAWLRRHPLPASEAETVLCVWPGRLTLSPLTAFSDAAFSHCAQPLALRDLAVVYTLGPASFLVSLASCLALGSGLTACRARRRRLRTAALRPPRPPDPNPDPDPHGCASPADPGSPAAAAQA

Log fold change Tl+ flux, inactive:
COc1nc(C)nc(Cl)c1NC1=NCCN1 -0.00669, CC(Cc1ccc(O)c(O)c1)(NN)C(=O)O (centres undefined) 0.00594, CSc1nc(C)nc(Sc2cccc(C(F)(F)F)c2)c1C#N 0.0378, Cc1cc2c(s1)Nc1ccccc1N=C2N1CCN(C)CC1 -0.004

System: R275C
Assay: as above
Details: U2OS BacMam BK variants, at 30 µM

Log fold change Tl+ flux, active:
CN(C)CCc1c[nH]c2ccc(Cn3cncn3)cc12 -0.121, CCN(CC)CC#CCOC(=O)C(O)(c1ccccc1)C1CCCCC1 (centres undefined) -0.105, CC(Cc1ccc(O)c(O)c1)(NN)C(=O)O (centres undefined) 0.0956

Log fold change Tl+ flux, inactive:
O=C1CN2Cc3c(ccc(Cl)c3Cl)N=C2N1 -0.0701, COC(=O)C[C@](O)(CCCC(C)(C)O)C(=O)O[C@@H]1C(OC)=C[C@]23CCCN2CCc2cc4c(cc2[C@H]13)OCO4 -0.0969, CNCC[C@H](Oc1cccc2ccccc12)c1cccs1 0.0449, O=c1[nH]c(=O)n(C2CCCO2)cc1F (centres undefined) -0.0615, CSc1nc2cc(Oc3cccc(Cl)c3Cl)c(Cl)cc2[nH]1 0.0179, COc1ccc(C[C@H](C)NC[C@@H](O)c2ccc(O)c(NC=O)c2)cc1 0.00389, CC(C)C[C@H](NC(=O)[C@@H](O)[C@H](N)Cc1ccccc1)C(=O)O -0.0391, C[C@@H](c1ncncc1F)[C@](O)(Cn1cncn1)c1ccc(F)cc1F -0.0159, CN(C)CCCC1(c2ccc(F)cc2)OCc2cc(C#N)ccc21 (centres undefined) -0.0255 and -0.00148, CCOC(=O)c1ccc(OC(=O)CCCCCN=C(N)N)cc1 -0.063, Cc1c(C(=O)NN2CCCCC2)nn(-c2ccc(Cl)cc2Cl)c1-c1ccc(I)cc1 0.0781, CC(C)NCC(O)c1ccc(NS(C)(=O)=O)cc1 (centres undefined) -0.065, O=C(NC(=O)c1ccccc1Oc1ccc(Cl)cc1Cl)Nc1cc(Cl)cc(Cl)c1 0.0363, CC(=O)NC[C@H]1CN(c2ccc(N3CCOCC3)c(F)c2)C(=O)O1 -0.0414, CC(CCCCC(=O)Nc1ccc(C(F)(F)F)cc1)NCCc1cnc[nH]1 (centres undefined) -0.0675, O=C(c1ccc(OCCN2CCCCC2)cc1)c1c(-c2ccc(O)cc2)sc2cc(O)ccc12 0.0285, O=C1CC[C@@H](C(=O)N2CSC[C@H]2C(=O)O)N1 ([pGlu]-[Thz]-OH) -0.0391, CN/C(=C\[N+](=O)[O-])NCCSCc1csc(CN(C)C)n1 0.0141, CNCC[C@@H](Oc1ccccc1C)c1ccccc1 -0.0128, Cc1cccc(CCN2CCC(C(=O)c3ccc(NS(C)(=O)=O)cc3)CC2)n1 -0.00568, CN(C)CCOc1ccc(/C(=C(/CCCl)c2ccccc2)c2ccccc2)cc1 -0.0555, CC(C)(S)C(N)C(=O)O (centres undefined) -0.00906, CC[C@H]1OC(=O)[C@H](C)[C@@H](O[C@H]2C[C@@](C)(OC)[C@@H](O)[C@H](C)O2)[C@H](C)[C@@H](O[C@@H]2O[C@H](C)C[C@H](N(C)C)[C@H]2O)[C@](C)(O)C[C@@H](C)CN(C)[C@H](C)[C@@H](O)[C@]1(C)O 0.011, NCC(O)c1ccc(O)c(O)c1 (centres undefined) 0.0185, CN1CC(=O)N2[C@H](c3ccc4c(c3)OCO4)c3[nH]c4ccccc4c3C[C@@H]2C1=O -0.0348, COC(=O)c1sccc1NN=C(C)c1ccc(NC(=O)C(Cl)Cl)cc1 -0.0133, Cc1cnc(C(=O)NCCc2ccc(S(=O)(=O)NC(=O)NC3CCCCC3)cc2)cn1 0.0214, C/C(=C\C(=O)OCCCCCCCCC(=O)O)C[C@@H]1OC[C@H](C[C@@H]2O[C@H]2[C@@H](C)[C@H](C)O)[C@@H](O)[C@H]1O -0.0142, FC(F)(F)c1cc(C=Cc2noc(-c3ccc(CN4CCCC4)cc3)n2)cc(C(F)(F)F)c1 -0.0044, C[C@H]1O[C@H](O[C@H]2[C@H](O)[C@@H](O)[C@@H](O[C@H]3[C@H](O)[C@@H](O)C(O)O[C@@H]3CO)O[C@@H]2CO)[C@H](O)[C@@H](O)[C@@H]1N[C@H]1C=C(CO)[C@@H](O)[C@H](O)[C@H]1O (some centres undefined) -0.0575, CCCCN1CCCC1CNC(=O)c1cc(C#N)c2ccccc2c1OC (centres undefined) -0.0841, COc1ccc2[nH]c(S(=O)Cc3ncc(C)c(OC)c3C)nc2c1 (centres undefined) -0.061, CN1[C@@H]2CCC[C@H]1CC(NC(=O)c1nn(C)c3ccccc13)C2 (some centres undefined) -0.0264, COc1c(N2C[C@@H]3CCCN[C@@H]3C2)c(F)cc2c(=O)c(C(=O)O)cn(C3CC3)c12 -0.02, COc1nc(C)nc(Cl)c1NC1=NCCN1 -0.0325, CSc1nc(C)nc(Sc2cccc(C(F)(F)F)c2)c1C#N -0.0292, Cc1cc2c(s1)Nc1ccccc1N=C2N1CCN(C)CC1 -0.00393

Source: PubChem BioAssay
